KCNQ2 inh: blocks the rat KCNQ2 potassium channel; B-score at 10 µM; 310,000 tested, 1.1% active; AID 2156; O88943; CHO-K1 KCNQ2, FluxOR thallium flux, 20 min; stronger effect = lower value;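 active = fluorescence ratio B-score at most minus 3 library SDs, with starting brightness B-score within 2 library SDs, cut at about -5.5 in these data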
Target sequence (O88943 whole entry, looked up): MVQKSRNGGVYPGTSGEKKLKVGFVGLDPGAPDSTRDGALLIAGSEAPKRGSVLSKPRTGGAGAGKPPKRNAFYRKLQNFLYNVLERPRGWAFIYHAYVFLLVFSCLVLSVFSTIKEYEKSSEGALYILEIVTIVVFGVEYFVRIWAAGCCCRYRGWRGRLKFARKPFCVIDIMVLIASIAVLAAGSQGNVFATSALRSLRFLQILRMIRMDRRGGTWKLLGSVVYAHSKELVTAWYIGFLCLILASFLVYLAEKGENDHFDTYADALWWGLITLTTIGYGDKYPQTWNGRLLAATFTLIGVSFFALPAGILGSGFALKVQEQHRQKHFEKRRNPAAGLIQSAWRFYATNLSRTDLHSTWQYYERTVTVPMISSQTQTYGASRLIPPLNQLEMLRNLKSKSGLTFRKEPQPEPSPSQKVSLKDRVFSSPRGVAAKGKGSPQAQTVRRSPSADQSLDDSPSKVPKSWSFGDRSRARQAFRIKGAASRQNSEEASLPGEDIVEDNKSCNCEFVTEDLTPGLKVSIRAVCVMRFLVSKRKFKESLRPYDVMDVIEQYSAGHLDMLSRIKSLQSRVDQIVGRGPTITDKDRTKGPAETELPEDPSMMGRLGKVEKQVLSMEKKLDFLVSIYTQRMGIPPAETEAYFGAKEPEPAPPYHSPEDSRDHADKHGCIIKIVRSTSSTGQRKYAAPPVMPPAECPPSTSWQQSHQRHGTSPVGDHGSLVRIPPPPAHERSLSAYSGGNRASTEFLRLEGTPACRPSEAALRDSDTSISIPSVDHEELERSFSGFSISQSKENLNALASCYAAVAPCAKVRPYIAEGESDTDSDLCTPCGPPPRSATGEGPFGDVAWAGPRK
KCNQ2 pot: enhances the rat KCNQ2 potassium channel; O88943; CHO-K1 KCNQ2, FluxOR thallium flux fluorescence; stronger effect = higher value; B-score at 10 µM; 310,000 tested, 0.54% active; AID 2239;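 active = fluorescence ratio B-score at least 3 SD of library B-scores, with initial fluorescence B-score within 3 of them, cut at about 5.3 in these data; same plate scores as AID 2156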;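 also: B-score of peak minus minimum over baseline fluorescence ratio after K+ and Tl+ stimulus; positive B-score means potentiation of KCNQ2 with more thallium influx and brighter signal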
KCNQ2 block conf: confirmation of rat KCNQ2 potassium channel inhibitors; shares compounds with KCNQ2 inh; KCNQ2-expressing cells, thallium flux, inhibition; stronger effect = lower value; activity change, negative = inhibition, % at 10 µM; 1,000 tested, 57% active
KCNQ1 spec: human KCNQ1 activity in KCNQ2 inhibitor specificity screen. shares compounds with KCNQ2 inh. AID 493026. activity change, negative = inhibition, % at 10 µM. KCNQ1-expressing cells, FluxOR thallium flux fluorescence; stronger effect = lower value. 1,000 tested, 15% active;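 active = activity change at least 3 SD of negative controls below their mean in both duplicate wells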;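 also: CHO cells stably transfected with KCNQ1 and depolarized by potassium stimulus; peak minus minimum fluorescence over baseline after thallium addition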
CHO Tl ctr: KCNQ2 inhibitor counter-screen hit in parental CHO cells. shares compounds with KCNQ2 inh. thallium flux counter-screen; stronger effect = lower value. activity change, % at 10 µM. 1,000 tested, 14% active. AID 493029
KCNQ2 inh confirm: confirmation of rat KCNQ2 potassium channel inhibitors; shares compounds with KCNQ2 inh; KCNQ2-expressing cells, automated patch clamp current; calls only at 10 µM; 550 tested, 49% active; AID 588531
Each line names hits and unclear results; the compound was inactive in the other large screens (follow-up assays come after a bar, where shown). An excerpt weighted towards active compounds, which were near 1.6% of everything screened. Unless noted, no rule for the calls is given here.

CC1CCN(C(=S)NC(=O)c2cccc([N+](=O)[O-])c2)CC1	none
CCN(CC(=O)Nc1ccccc1OC)C(=O)c1cc(S(=O)(=O)N2CCCCCC2)ccc1OC	none (no result: KCNQ2 pot)
CC(NC(=O)CCC(=O)c1ccccc1)c1ccc(F)cc1 (configuration not stated)	KCNQ2 inh -8.8 | KCNQ2 block conf inactive | KCNQ1 spec inactive | CHO Tl ctr inactive
CC(C)(C)n1nnnc1C(c1ccc(C(F)(F)F)cc1)N(Cc1ccccc1)Cc1ccco1 (configuration not stated)	KCNQ2 inh -11 | KCNQ2 block conf -57% | KCNQ1 spec -58% | CHO Tl ctr -54%
COc1ccc(NC(=S)N(CCCN2CCCC2)Cc2cccn2Cc2ccc(Cl)cc2)cc1Cl	none
CCCCOc1ccc(CN2CCSCC2)cc1	none (no result: KCNQ2 pot)
CCc1c(C)nc(N2CCN(c3ccc(OC)cc3)CC2)[nH]c1=O	none (no result: KCNQ2 pot)
CCONc1ncnc2nonc12	none
CCOC(=O)c1c(-c2cccs2)csc1NC(=O)CN1CC(C)OC(C)C1 (configuration not stated)	KCNQ2 inh -8.1 | KCNQ2 block conf -19% | KCNQ1 spec inactive | CHO Tl ctr inactive | KCNQ2 inh confirm inactive
Cc1ccc(C)c(N2CCN(C(=O)CN3C(=S)NC(C)(C)CC3C)CC2)c1 (configuration not stated)	none
C=CCn1c(NCc2ccccc2OC)nc2ccccc21	none (no result: KCNQ2 pot)
C(=N\Nc1nc(N2CCCCC2)nc(N2CCCCC2)n1)/c1c[nH]c2ccccc12	KCNQ2 inh -9.3 | KCNQ2 block conf -36% | KCNQ1 spec inactive | CHO Tl ctr inactive | KCNQ2 inh confirm active
CC(C)c1nc(N2CCN(C(=O)c3ccco3)CC2)c2c3c(sc2n1)CCCC3	KCNQ2 inh -8.69 | KCNQ2 block conf inactive | KCNQ1 spec inactive | CHO Tl ctr inactive
Cc1ccc(N(C(=O)CNC(=O)c2ccco2)C(C(=O)NC2CCCCC2)c2ccncc2)cc1F (configuration not stated)	none
CC(C)(C)C(=O)Nc1ccccc1C(=O)NCc1cccnc1	none
O=C(Nc1ccc(-n2cccn2)cc1)C1CCCCN1Cc1cccc2c1OCO2 (configuration not stated)	none (no result: KCNQ2 pot)
CCOC(=O)c1c(-c2cccs2)csc1NC(=O)C(C)(C)C	KCNQ2 inh -7 | KCNQ2 block conf -35% | KCNQ1 spec -37% | CHO Tl ctr -34% | KCNQ2 inh confirm inactive
Cc1ccn2cc(-c3ccc(O)c(O)c3)nc2c1	none (no result: KCNQ2 pot)
COc1ccc(-c2noc(-c3ccccc3-c3ccccc3)n2)cc1OC	KCNQ2 inh -8.9 | KCNQ2 block conf inactive | KCNQ1 spec inactive | CHO Tl ctr inactive
COc1ccccc1C(c1nnnn1Cc1ccccc1)N1CCN(c2nc3ccccc3s2)CC1 (configuration not stated)	KCNQ2 inh -8.8 | KCNQ2 block conf -31% | KCNQ1 spec inactive | CHO Tl ctr inactive | KCNQ2 inh confirm active
COc1ccc(-c2nc(CS(=O)(=O)CC(=O)NCc3cccc(OC)c3OC)c(C)o2)cc1	none (no result: KCNQ2 pot)
Cc1cc(C(=O)Nc2ccc3ccccc3c2)oc1C	none (no result: KCNQ2 pot)
Cc1cccc(N(C(=O)c2csnn2)C(C(=O)NCc2ccccc2)c2ccc(C)o2)c1 (configuration not stated)	none (no result: KCNQ2 pot)
Cc1ccc(CN2CCN(/N=C/c3ccc(C)s3)CC2)c(C)c1	KCNQ2 inh -7.9 | KCNQ2 block conf inactive | KCNQ1 spec inactive | CHO Tl ctr inactive
CCCCCCCCCCCCCCCC(O)C(N)CO (configuration not stated)	KCNQ2 inh -10.1 | KCNQ2 block conf inactive | KCNQ1 spec inactive | CHO Tl ctr inactive
O=C(c1nnsc1S(=O)(=O)c1ccc(Cl)cc1)N1CCOCC1	none
COc1ccc(CNC(=O)CN2C(=O)CCSc3ccc(S(=O)(=O)N4CCCC4)cc32)cc1	none
O=C(CCCOc1ccc(Cl)cc1Cl)N1CCCc2ccccc21	KCNQ2 inh -14.4 | KCNQ2 block conf inactive | KCNQ1 spec inactive | CHO Tl ctr inactive
CC(=O)c1ccc(Nc2cc(C)nc3c(C)cccc23)cc1	none (no result: KCNQ2 pot)
CCN(c1ccccc1)S(=O)(=O)c1ccc(C(=O)Nc2ncccc2O)cc1	none (no result: KCNQ2 pot)
C=CCn1c(NCc2c[nH]c3ccccc23)nc2ccccc21	KCNQ2 inh -10 | KCNQ2 block conf -30% | KCNQ1 spec inactive | CHO Tl ctr inactive | KCNQ2 inh confirm active
C/C=C/c1ccc(OCC(O)CNCC(c2ccc(OC)cc2)N(C)C)c(OC)c1 (configuration not stated)	none (no result: KCNQ2 pot)
